Measured values as given in PubChem BioAssay AID778 (Sanford-Burnham Center for Chemical Genomics, 2007).
The whole screen tested about 96,000 compounds, of which about 20,000 (21%) were called active. Only a sample is shown. Unmarked numbers belong to inactive results.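 The calls were made as follows: active = CYP2C19 inhibition above a set limit at 5 µM in the primary screen (cut at about 50% in these data); inactive = the rest.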

Each molecule was assayed against Cytochrome P450 2C19 (Homo sapiens) (UniProt P33261) (assay: blockers of cytochrome P450 2C19 activity – biochemical, luminescence, ADME assay, primary screen (AID 778;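 also: plate controls were negative control wells for no effect and 2.5 mM tranylcypromine positive control for full effect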)). Conditions: CYP2C19 Supersomes, luciferin-H EGE luminescence, 30 min; at 5 µM; hits give high values.
Sequence of Cytochrome P450 2C19 (Homo sapiens) (P33261 whole entry, looked up): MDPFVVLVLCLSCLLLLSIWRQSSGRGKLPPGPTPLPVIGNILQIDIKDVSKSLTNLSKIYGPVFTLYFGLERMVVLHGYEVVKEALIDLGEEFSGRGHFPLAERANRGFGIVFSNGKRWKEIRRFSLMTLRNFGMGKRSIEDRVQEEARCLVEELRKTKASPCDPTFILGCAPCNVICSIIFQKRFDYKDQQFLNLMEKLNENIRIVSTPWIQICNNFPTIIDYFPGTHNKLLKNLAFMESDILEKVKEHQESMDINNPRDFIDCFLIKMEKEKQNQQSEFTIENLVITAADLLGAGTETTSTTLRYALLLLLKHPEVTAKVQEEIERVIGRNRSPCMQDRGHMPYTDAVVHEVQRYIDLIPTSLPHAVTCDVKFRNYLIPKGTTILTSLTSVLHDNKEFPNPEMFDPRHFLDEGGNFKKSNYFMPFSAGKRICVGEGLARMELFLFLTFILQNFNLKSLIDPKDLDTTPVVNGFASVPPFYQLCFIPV

SMILES | inhibition
CC1CC(C)CN(C/C=C/c2ccccc2[N+](=O)[O-])C1 (configuration not stated) | 29.7%
CCOC(=O)C1=C(C)NC(C)=C(C(=O)OCC)C1c1ccccn1 | 50.3% (active)
CC1(C)CC(=O)c2sc(N)nc2C1 | 23.6%
COc1ccc(C(=O)CSc2nnc(COc3ccccc3)n2Cc2ccco2)cc1 | 35%
CCOc1ccccc1C(=O)NCc1ccco1 | 14.6%
CC(C)NS(=O)(=O)c1ccc(CCC(=O)N2CCOCC2)cc1 | 14.2%
C#CC(C)(C)NC(=O)CSc1nc2c(c(=O)n(C)c(=O)n2C)n1CCCC | -7.1%
COC(=O)C1=C(Nc2ccc(OC)cc2)C=C(C)C(C(=O)OC)C1c1ccc(C)cc1 (configuration not stated) | 33.3%
CCOc1ccc(C(=O)NC2CCN(S(=O)(=O)CC)CC2)cc1 | 9.1%
Cc1ccc2nc(-c3ccccc3)cc(C(=O)O)c2c1 | -3.4%
CCN(CC)S(=O)(=O)c1cc(C(=O)Nc2ccccn2)ccc1C | 60.7% (active)
Cc1ccccc1CS(=O)(=O)CC1(O)CCN(C(=O)c2cccc(C(F)(F)F)c2)CC1 | 19.1%
CCCC(C)C(=O)Nc1ccc(NC(C)=O)cc1 (configuration not stated) | -6.8%
O=C1CSC(c2cccc(F)c2)N1c1ccc(O)cc1 (configuration not stated) | 26.3%
COc1cc(-n2c(C)nc3cc(C(=O)NCc4ccco4)ccc32)cc(OC)c1OC | 42.8%
CCC(=O)N(Cc1ccccc1)c1ccccn1 | -5.8%
O=C1c2ccccc2NC(c2ccc(-c3cccc(Cl)c3)o2)N1O (configuration not stated) | 22.2%
Cc1ccc(C(=O)N/C(=C/C=C/c2ccccc2)C(=O)NCc2ccco2)cc1 | 50.8% (active)
N#Cc1c2c(c(N3CCN(CCO)CC3)n3c1nc1ccccc13)CCCC2 | 34.5%
O=C(CSCc1ccc(Br)cc1)Nc1ccc(S(=O)(=O)N2CCCCCC2)cc1 | 27.3%
COc1ccc(N2CCN(Cc3cc(=O)oc4ccc5ccccc5c34)CC2)cc1 | 12.4%

SMILES | inhibition
Cc1nc2nc(CSc3nc4ccccc4s3)cc(=O)n2[nH]1 | -9.6%
CSCc1cc(N2CCOCC2)nc(SCc2ccc(Cl)cc2Cl)n1 | 50.8% (active)
O=C(COc1cccc(-n2cnnn2)c1)NCCC1=CCCCC1 | 89.3% (active)
COc1ccc(C(C(=O)NCc2ccccc2)N(Cc2cccs2)C(=O)c2cnccn2)cc1 (configuration not stated) | 47%
COc1ccc(S(=O)(=O)NC2(C(F)(F)F)N=C3SCCN3C2=O)cc1 (configuration not stated) | -1.5%
O=C(NCc1ccco1)c1cccn2c(=O)c3c4c(sc3nc12)CCCC4 | 45.2%
Cc1cc2c(c(=O)n1Cc1ccco1)C(c1ccccc1)C(C#N)=C(N)O2 (configuration not stated) | 21.9%
Cc1ccc(CNC(=O)COc2ccc(S(=O)(=O)NC(C)C)cc2)cc1 | 38.8%
Cc1ccccc1CSc1nnc(-c2cccnc2)n1N | 28.5%
Cc1nc(Nc2ccc3c(c2)OCCO3)c2nnn(Cc3ccccc3Cl)c2n1 | 83.2% (active)
CCCCOc1ccc(C(=O)NCc2ccco2)cc1 | 20.2%
Cc1cc(C)n(-c2cc(Oc3ccccc3)ncn2)n1 | 15.9%
O=c1[nH]c(-c2cccs2)nc2ccccc12 | 1.4%
Cc1ccc(C2(c3ccc(C)cc3)NC(=O)N(Cc3c(C)noc3C)C2=O)cc1 | 14.6%
Fc1ccc(-c2nnc(CSc3nnc(-c4ccc5c(c4)OCO5)o3)o2)cc1 | -7.5%
CCOC(=O)N1CCC(NC(=O)CCc2cn(C)c3ccccc23)CC1 | 15.5%
O=C(COC(=O)c1ccc2c(c1)OCCO2)NCc1ccccc1 | 6.9%
COc1ccc(CCN(C)CCN2C(=O)c3ccccc3C2=O)cc1OC | 2.8%
N#Cc1nc(COc2ccc(-c3ccccc3)cc2)oc1NCc1cccnc1 | 51.7% (active)
Cc1cc(C)c(S(=O)(=O)c2ccccc2)c(OC(=O)c2c(F)cccc2Cl)n1 | 12.4%
O=C(c1cccs1)N1CCN(Cc2ccc3c(c2)OCO3)CC1 | 56.9% (active)

SMILES | inhibition
CCc1c(O)nc(SCC(=O)N2CCCCC2)n(-c2ccccc2C)c1=O | 0.9%
Cc1cc(C(=O)NCCCc2ccccc2)no1 | 10.8%
COC(=O)Nc1ncc(CN2CCCCC2)s1 | -1.3%
CCCCCCNCCn1cnc2c(N)ncnc21 | -9.3%
COCCNC(=O)COc1ccc(C)c(C)c1 | -3.5%
CCSc1ncnc2c(C#N)c3n(c12)CCCCC3 | 5.8%
Cc1cc(C)nc(SCc2ccccc2C#N)n1 | 50.2% (active)
CCOC(=O)C1=C(CN2CCc3ccccc32)NC(=O)NC1c1ccc(Cl)cc1 (configuration not stated) | 26.5%
CCC(C(=O)N1CCOCC1)n1c(C(=O)OC)cc2occc21 (configuration not stated) | 35.4%
COC(=O)Cn1c2ccc(C)cc2c2nc(C)sc21 | -3.3%
NNC(=O)C1CCCn2c1nc1sc3c(c1c2=O)CCCC3 (configuration not stated) | 12.4%
CCc1ccccc1N(CC(=O)N1CCN(c2ccccc2F)CC1)S(C)(=O)=O | -6.6%
Cc1c2cn[nH]c(=O)c2c(C)n1Cc1ccc(F)cc1 | 48.3%
Clc1ccc(CSc2nnc([C@@H]3CCCN3)o2)cc1 | 97.9% (active)
COc1ccc(CC(NC(C)=O)C(=O)NC2CCN(C(=O)Nc3ccc(C#N)cc3)CC2)cc1OC (configuration not stated) | 32%
CCOC(=O)c1cnc2sccn2c1=O | -11.8%
CCCc1cc(=O)n2[nH]c(SCc3ccccc3)nc2n1 | 1.2%
C=CCOC(=O)C1=C(C)NC(C)=C(C(=O)OCC=C)C1c1cccs1 | 77% (active)
CCCOC(=O)Nc1ccccc1C(N)=O | 5.8%
COc1c(O)cccc1-c1nnn(CCC(=O)OCC(=O)c2ccccc2)n1 | 19.5%
